# Hits are enriched below; roughly 0.9% of the tested compounds scored in any of these assays.
# gsp agonist: gsp mutant agonism. gsp mutant cells, cAMP HTRF, 30 min. Potency, µM (doses to about 76.9 µM), for the others: top-dose activation (cAMP increase), hits mostly activators. actives 0.13% (n = 340,000). AID 624287; active means well fitted activation curve with a large enough effect; inconclusive means small, poorly fitted or top-dose-only effect, or another doubt; inactive means no such curve, though single readings can be large or run the other way; cell line not stated here;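 further: phosphodiesterase inhibitor Ro 20-1724 added with compounds to block cAMP breakdown; potency means the concentration at half of the fitted maximal effect; nearly all actives have a fitted effect of over 60% in size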
#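 Cells in DMEM/10% FBS with G418 were pretreated with compounds in DMSO plus […] (300 uM stock) for 30 min at 37C. cAMP was measured by HTRF (cAMP-d2 plus anti-cAMP antibody-K) after 30 min at room temperature.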
# RXFP1 agonist: agonists of human relaxin receptor RXFP1 | Q9HBX9 | HEK293T-RXFP1 cAMP TR-FRET, 30 min; response scale: percent of porcine relaxin response, buffer zero | Potency, µM (top dose mostly 57.5 µM), inactives show at the top dose activation, actives largely listed as activators | actives 0.3% (n = 370,000) | AID 2676; active means well fitted activation curve with a large enough effect; inconclusive means small, poorly fitted or top-dose-only effect; further: potency means the concentration at half of the fitted maximal effect; on the % scale 0 is the no-effect control and ±100 the full control effect; nearly all actives have a fitted effect of over 60% in size
# Target sequence (Q9HBX9 whole entry, looked up): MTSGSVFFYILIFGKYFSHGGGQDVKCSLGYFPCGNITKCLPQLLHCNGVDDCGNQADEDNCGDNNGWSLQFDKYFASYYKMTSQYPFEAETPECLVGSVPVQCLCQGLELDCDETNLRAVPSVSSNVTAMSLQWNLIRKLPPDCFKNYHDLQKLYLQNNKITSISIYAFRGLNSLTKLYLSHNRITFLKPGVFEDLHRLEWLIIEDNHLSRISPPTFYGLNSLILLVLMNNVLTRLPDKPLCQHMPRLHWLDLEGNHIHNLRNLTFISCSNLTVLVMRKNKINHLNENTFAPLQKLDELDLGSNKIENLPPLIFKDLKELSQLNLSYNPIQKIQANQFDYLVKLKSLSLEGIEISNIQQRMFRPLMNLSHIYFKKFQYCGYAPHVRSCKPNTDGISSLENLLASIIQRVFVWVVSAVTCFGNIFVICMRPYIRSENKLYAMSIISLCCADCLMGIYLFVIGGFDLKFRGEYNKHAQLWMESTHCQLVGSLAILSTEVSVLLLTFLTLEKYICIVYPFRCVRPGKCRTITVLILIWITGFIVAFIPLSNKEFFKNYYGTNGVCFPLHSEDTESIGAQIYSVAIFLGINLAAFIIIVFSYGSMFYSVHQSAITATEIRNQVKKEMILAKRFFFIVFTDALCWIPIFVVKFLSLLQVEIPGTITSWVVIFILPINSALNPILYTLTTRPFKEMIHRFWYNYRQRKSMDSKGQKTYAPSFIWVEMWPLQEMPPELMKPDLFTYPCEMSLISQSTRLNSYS
#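 Agonist response is measured as cAMP accumulation in an RXFP1-transfected HEK293T line under PDE4 inhibition. Values are scaled between buffer-only and 29 nM porcine relaxin, and EC50s come from standard Hill equation fits.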
# gsp antagonist: gsp mutant antagonism; gsp-mutant cells, cAMP HTRF, 30 min; Potency, µM (titrated, usually from 76.9 µM), inactives show at the highest dose activity change, negative = inhibition, actives largely listed as inhibitors; actives 0.4% (n = 340,000); AID 624288; calls by dose curve; cell line not stated here;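 further: intracellular cAMP measured with PDE inhibitor Ro 20-1724 present during compound exposure; potency means the concentration at half of the fitted maximal effect; on the % scale 0 is the no-effect control and ±100 the full control effect; nearly all actives have a fitted effect of over 65% in size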
#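 G418-selected cells were plated in DMEM/10% FBS for 16-24 h at 37C, then treated with compounds plus the PDE inhibitor […] (300 uM solution added) for 30 min at 37C. Intracellular cAMP was measured by HTRF after 30 min lysis at room temperature.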
# RXFP1 antagonist: antagonists of human relaxin receptor RXFP1. activity change, negative = inhibition, % at 57.5 µM. actives 0.59% (n = 350,000). HEK293-RXFP1, relaxin-stimulated cAMP HTRF, 30 min; active compounds read low. AID 1259400;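 active means activity change of -60% or lower, but not beyond a set lower limit; inconclusive means change between -60% and -40%, or beyond the set limit; inactive means change above -40%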; further: on the % scale 0 is the no-effect control and ±100 the full control effect
# Numbers without * were called inactive; u = inconclusive; x = not tested or not shown; + = active, no number; [ ] = another dose, or the depositor's remark.
SMILES,gsp agonist,RXFP1 agonist,gsp antagonist,RXFP1 antagonist
O=S(=O)(c1ccc(F)cc1)N1CCC(Oc2ccc(-n3cnnn3)cc2)CC1,x,-0.2%,x,-6.5
CCN(CC)C(=O)COc1ccc(-c2nnc(N3CCCCC3)c3ccccc23)cc1,18.9%,-1.5%,-24.7%,-8.0
CCCCC(=O)OC1=C(C(=O)c2ccccc2)N(CC)S(=O)(=O)c2ccccc21,x,-1.1%,x,u
COC(=O)c1cc(NC(=O)c2oc(=O)c3ccccc3c2-c2ccccc2)cc(C(=O)OC)c1,x,3.4%,x,x
CCc1ccccc1-n1c(SCC(=O)Nc2ccc(C)cc2)nc2n[nH]c(C)c2c1=N,x,7.0%,x,-86.9*
O=C(CSc1nc(-c2ccccc2)[nH]c1-c1ccccc1)Nc1ccc2c(c1)OCCO2,x,-1.1%,x,-6.1
Cn1c(=O)c2c(c3ccccc31)OC(C)(C)CC2,-13.8%[15.4 µM],5.5%,+[activator],-12.3
COc1cc(N2C(=O)C=CC2=O)ccc1N1C(=O)C=CC1=O,-0.1%,x,50.1µM*,u
CC(Oc1ccc2c3c(c(=O)oc2c1)CCC3)C(=O)NCC1CCC(C(=O)O)CC1 (centres undefined),x,3.2%,31.6µM*,x
O=C(NNc1c2ccccc2nc2ccccc12)c1cccc(O)c1,26.7%,3.7%,-10.9%,3.0
CC(C)(C)OC(=O)NCCCCCc1nnc(SCC(=O)Nc2cccc(Cl)c2)o1,13.3%,2.5%,35.5µM*,-2.6
Cc1ccnc(Nc2nc(-c3ccc(O)c(O)c3)cs2)c1,15.1%,0.8%,-4.6%,u
CCc1ccccc1NC(=O)CSc1nnc(-c2nonc2NC(C)=O)n1C,x,4.5%,x,1.0
COc1cccc(-c2nc(CSCC(=O)NCCc3ccc(Cl)cc3)c(C)o2)c1,x,-1.6%,x,-26.6
CC(C)CC(=O)NC(=S)Nc1cccc2nsnc12,-11.8%[15.4 µM],5.4%,u,-69.6*
Cc1c(C(=O)Nc2ccc(Cl)cc2)c2ccccn2c1CCc1ccncc1,u,-1.1%,0.1%,-3.8
CC(=O)c1ccc(NC(=O)CN2CCN(S(=O)(=O)c3ccc4c(c3)OCCO4)CC2)cc1,-32.7%,x,x,8.4
CCOCCCn1c(=S)[nH]c2cc(C(=O)NCC(OC)OC)ccc2c1=O,5.4%,-2.8%,-5.3%,-65.8*
CCCn1c2ccccc2c2cnn(CC(=O)Nc3cc(C)c(Cl)cc3OC)c(=O)c21,x,-0.1%,x,15.9
COc1cc(OC)c(NC2(c3ccccc3)C(=O)c3ccccc3C2=O)cc1Cl,x,0.5%,x,x
O=C(CSc1ncnc2c1oc1ccccc12)c1cccs1,u,22.4µM*,-2.4%,1.2
O=C(CCN1C(=O)/C(=C\c2ccccc2Cl)SC1=S)Nc1cccnc1,-54.7%,0.3%,35.5µM*,u
Cc1cccc(NC(=O)NC2COc3ccccc3C2)c1C (centres undefined),x,2.4%,x,-4.5
Cc1onc(-c2ccc(Cl)cc2Cl)c1-c1csc(N/N=C/c2ccccc2Cl)n1,4.8%,-0.3%,-6.0%,-69.0*
CCN(CC)CCCNC(=O)c1c(C)oc2ncnc(N3CCOCC3)c12,x,0.0%,x,7.2
SMILES,gsp agonist,RXFP1 agonist,gsp antagonist,RXFP1 antagonist
CCCCOc1c(C(=O)Nc2ccccc2)nnn1-c1ccccc1,-31.4%[15.4 µM],1.2%,x,-87.0*
O=C(Nc1cc(Cl)ccc1Oc1ccccc1)C1=COCCO1,-21.3%,0.1%,-12.2%,-75.5*
CCn1c(SCC(=O)N2CCC(C)CC2)nnc1-c1ccccc1O,x,-0.8%,x,-4.5
COc1ccccc1N1CCN(CC(O)COc2ccc(C)cc2C(C)(C)C)CC1 (centres undefined),x,5.7%,x,-82.9*
Cc1ccc(-n2c(=O)c3c4c(sc3n3c(=S)[nH]nc23)CCC4)cc1,-0.7%,5.0%,-19.1%,-9.4
Cc1ccc(S(=O)(=O)c2cc3c(=O)n4ccccc4nc3n(C3CCCC3)c2=N)cc1,-33.0%,-0.9%,-2.8%,-83.6*
CCOC(=O)c1c(C)[nH]c(-c2csc(C)n2)c1C,2.1%[15.4 µM],1.9%,-6.2%,-66.8*
COc1cc2c(Nc3ccc(Br)cc3F)ncnc2cc1OCC1CCN(C)CC1,x,x,x,15.4
ON=C(c1ccccc1)c1ccc2c3c(cccc13)CC2,3.6%,x,x,-105.6*
Cc1nc(SCc2nc3ccccc3[nH]2)c2oc3ccccc3c2n1,-0.7%,7.6%,6.1%,-10.0
Cc1cc(C)c2sc(N(CCCN(C)C)C(=O)COc3ccc(Cl)cc3)nc2c1,17.7%[15.4 µM],-0.1%,9.0%,-71.7*
C=CCN1C(=O)/C(=C/c2ccc(OC(C)=O)c(OCC)c2[N+](=O)[O-])SC1=S,-119.4%,1.8%,25.1µM*,-12.1
CCCC(=O)Nc1nc(C)c(C(C)=O)s1,u,17.8µM*,13.1%,9.1
CCc1cc2cc(C(=O)Nc3ccc(F)cc3)sc2s1,u,u,30.8%,9.8
CC(Oc1ccc2c3c(c(=O)oc2c1)CCCC3)C(=O)NCC1CCC(C(=O)O)CC1 (centres undefined),-17.4%,2.7%,-5.1%,-13.4
Cc1ccc(Cl)cc1N1CCN(C(=O)c2cnc(N3CCOCC3)c3ccccc23)CC1,x,-1.0%,x,-81.9*
O=C(CN1C(=O)c2cccc3cccc(c23)C1=O)NCCCO,14.1µM*,6.7%,2.4%,7.5
COc1cc(/C=N/NC(=O)Cn2cnc3ccccc3c2=O)ccc1O,0.5%[15.4 µM],13.6%,3.2%,-8.9
CC(=O)c1ccc2c3c(cccc13)CC2,-54.0%,0.9%,-3.1%,-6.6
COc1ccc(-c2csc(NC(=O)[C@H](C)N3C(=O)C4CC=CCC4C3=O)n2)cc1OC (some centres undefined),1.5%,x,-0.4%,-10.9
COC(=O)COc1ccc(S(=O)(=O)NCc2ccncc2)cc1,-18.7%,2.4%,11.2µM*,x
CC1CCCN(CCCNC(=O)c2nn(C)c3c2CS(=O)(=O)c2ccccc2-3)C1 (centres undefined),15.6%,3.9%,-17.1%,-83.8*
COc1cc2c(cc1OC)C(C)N(C(=O)c1cc3c(s1)-c1ccccc1OC3)CC2 (centres undefined),14.4%,1.4%,-23.9%,-33.5
Cc1ccc(NC(=O)CCc2nnc3ccc(N4CCN(C)CC4)nn23)cc1F,u,25.1µM*,5.9%,11.8
CCCOc1ccc(/C=N/NC(=O)c2nnn(-c3nonc3N)c2-c2cccs2)cc1OC,-21.6%,1.6%,31.6µM*,-15.9
COc1ccc(Oc2ccc(/C=C/C(=O)c3ccc(O)cc3)cc2[N+](=O)[O-])cc1,5.0%,-1.9%,-22.1%,-64.1*
CN1CCN(C(CNC(=O)Nc2ccc(Cl)cc2)c2ccc(F)cc2)CC1 (centres undefined),-36.0%,1.6%,16.0%,11.3
Cc1c(C(=O)Nc2cccc(Cl)c2)c2ccccn2c1CCc1ccncc1,-9.1%[15.4 µM],4.7%,28.2µM*,38.0
Cc1ccccc1N1CCN(Cc2ccc(Br)o2)CC1,10.3%[15.4 µM],0.9%,4.0%,-65.1*
COc1ccccc1OCC(=O)NCCS(=O)(=O)N1CCN(c2ccccc2OC)CC1,x,0.9%,x,-10.2

# From PubChem
